# Reference: the supplement of paper PMC12669032
# Key:
# [1] = tested on: Roseburia intestinalis; test: growth AUC relative to DMSO control (median of replicates) (fraction); higher = more growth (less inhibition), active = hit call of the paper; conditions: 20 µM; 24 h
# Outline: (§1)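 Gut bacterial monocultures were grown anaerobically at 37 °C in mGAM from a starting OD600 of 0.05 with 20 µM compound (1% DMSO), in round-bottom 96-well plates under pierced gas-permeable seals, and OD600 was read hourly for 24 h. With the minimum OD set to 0, area under the growth curve was normalised to the plate median of solvent-only wells, or to row and column medians on the industrial chemical plate. Each value is the median of three biological replicates grown on separate days.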
# [2] = tested on: Streptococcus salivarius; test: as above; conditions: 20 µM; 24 h
# Outline: as §1
Structure (SMILES),growth AUC [1],growth AUC [2]
CCCSP(=O)(OCC)Oc1ccc(Br)cc1Cl (configuration not stated),1.01 (inactive),1.01 (inactive)
CCNc1nc(NC(C)C)nc(OC)n1,0.953 (inactive),0.945 (inactive)
OC(Cn1cncn1)(c1ccc(F)cc1)c1ccccc1F (configuration not stated),0.966 (inactive),1.01 (inactive)
Clc1ccccc1Cl,0.968 (inactive),1.07 (inactive)
Clc1ccc(C(c2ccc(Cl)cc2)C(Cl)Cl)cc1,0.923 (inactive),0.99 (inactive)
CCOP(=S)(OCC)SCS(=O)C(C)(C)C (configuration not stated),1.04 (inactive),1.04 (inactive)
CCOP(=O)(N=C1SCC(C)S1)OCC (configuration not stated),0.969 (inactive),0.987 (inactive)
N#Cc1nn(-c2c(Cl)cc(C(F)(F)F)cc2Cl)c(N)c1SC(F)(F)F,0.558 (active),0.75 (active)
O=CNC(N1CCN(C(NC=O)C(Cl)(Cl)Cl)CC1)C(Cl)(Cl)Cl (configuration not stated),0.934 (inactive),0.982 (inactive)
O=S1(=O)OCC2C(CO1)C1(Cl)C(Cl)=C(Cl)C2(Cl)C1(Cl)Cl (configuration not stated),0.915 (inactive),0.991 (inactive)
CN(C)C(CSC(N)=O)CSC(N)=O.Cl,1.07 (inactive),1 (inactive)
CC(C)N(C(=O)COc1nnc(C(F)(F)F)s1)c1ccc(F)cc1,1.01 (inactive),0.949 (inactive)
COC(=O)N(OC)c1ccccc1COc1ccn(-c2ccc(Cl)cc2)n1,0.945 (inactive),0.928 (inactive)
CCc1cccc(C)c1N(C(=O)CCl)C(C)COC (configuration not stated),1.07 (inactive),1.05 (inactive)
CC(C)N(C(=O)CCl)c1ccccc1,0.963 (inactive),1.04 (inactive)
COP(=O)(OC)O/C(=C/Br)c1ccc(Cl)cc1Cl,1.02 (inactive),1 (inactive)
COC(=O)NCc1cc(/C(C)=N\OCc2cccc(C)n2)ccc1Cl,1.01 (inactive),0.974 (inactive)
CC#Cc1cc(C)nc(Nc2ccccc2)n1,1.01 (inactive),1.01 (inactive)
CC(C)(C)c1ccc(CSc2cnn(C(C)(C)C)c(=O)c2Cl)cc1,0.979 (inactive),0.986 (inactive)
ClCC1C(CCl)C2(Cl)C(Cl)=C(Cl)C1(Cl)C2(Cl)Cl (configuration not stated),0.996 (inactive),0.981 (inactive)
ClC1=C(Cl)[C@]2(Cl)[C@@H]3[C@H]4C[C@H]([C@@H]5O[C@H]45)[C@@H]3[C@@]1(Cl)C2(Cl)Cl,0.909 (inactive),0.963 (inactive)
CC1(C)C(C=C(Cl)Cl)C1C(=O)OC(C#N)c1cccc(Oc2ccccc2)c1 (configuration not stated),0.871 (inactive),0.937 (inactive)
CCCCCCCC(=O)Oc1c(I)cc(C#N)cc1I,0.957 (inactive),0.805 (inactive)
O=C1C[C@@H]2OCC=C3CN4CC[C@]56c7ccccc7N1[C@H]5[C@H]2[C@H]3C[C@H]46,0.998 (inactive),0.968 (inactive)
COc1ccc(-c2ccccc2)cc1NNC(=O)OC(C)C,1.03 (inactive),1.02 (inactive)
CCCOC(=O)c1ccccc1C(=O)OCCC,1.1 (inactive),1.01 (inactive)
